Source: PubChem BioAssay (EPA / NIEHS)
Active and inactive are the calls of the source. Rule for the calls: active = hit-call score of the fitted dose curve at least 0.9, where 1 is the maximum; inactive = score below 0.9.

Assays:
[1] = read-out: Matrix Metallopeptidase 9 (MMP9), MMP9 (gene 4318); experiment: BSK_KF3CT_MMP9: BioMAP Diversity Plus: KF3CT Assay for Matrix Metallopeptidase 9 (MMP9) Biomarker Activity (AID 2283074); conditions: primary human keratinocytes with fibroblasts; actives raise or lower the signal
Method in brief: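 MMP-9 quantified by ELISA after 24 h chemical treatment of primary human skin keratinocyte/fibroblast co-cultures; gain or loss fitted against DMSO, with parallel SRB staining (0.1% SRB, 560 nm) for overt cytotoxicity.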

[2] = read-out: urokinase plasminogen activator (uPA), PLAU (gene 5328); experiment: BSK_KF3CT_uPA: BioMAP Diversity Plus: KF3CT Assay for urokinase plasminogen activator (uPA) Biomarker Activity (AID 2283075); conditions: primary human keratinocytes with fibroblasts; actives raise or lower the signal
Method in brief: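 ELISA read-out of uPA 24 h after dosing human skin keratinocytes co-cultured with foreskin fibroblasts. Signal change fitted both ways relative to DMSO; sulforhodamine B on parallel cultures marks overt cytotoxicity.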

CD40, CD40 (gene 958) [3] = experiment: BSK_LPS_CD40: BioMAP Diversity Plus: LPS Assay for CD40 Biomarker Activity (AID 2283076); conditions: primary human HUVEC with PBMC; actives raise or lower the signal
Method in brief: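 HUVEC plus PBMC co-culture stimulated with LPS; CD40 quantified by ELISA 24 h after compound dosing. Fitting was bidirectional relative to DMSO. SRB staining of parallel cultures flagged overt cytotoxicity.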

[4] = read-out: E-selectin (Homo sapiens) (UniProt P16581); experiment: BSK_LPS_Eselectin: BioMAP Diversity Plus: LPS Assay for Eselectin Biomarker Activity (AID 2283077); conditions: primary human HUVEC with PBMC; actives raise or lower the signal
Method in brief: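 Human umbilical vein endothelial cells co-cultured with PBMC under LPS stimulation; cell-surface E-selectin measured by ELISA 24 h after dosing. Change in either direction versus DMSO, with SRB total-protein staining in parallel cultures for cytotoxicity.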

[5] = read-out: Interleukin-8 (IL8), CXCL8 (gene 3576); experiment: BSK_LPS_IL8: BioMAP Diversity Plus: LPS Assay for Interleukin-8 (IL8) Biomarker Activity (AID 2283078); conditions: primary human HUVEC with PBMC; actives raise or lower the signal
Method in brief: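 Human umbilical vein endothelial cells co-cultured with PBMC, LPS-stimulated, exposed to compound for 24 h. IL-8 quantified by ELISA; fitted in both directions against DMSO, with SRB total-protein staining of parallel cultures for cytotoxicity.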

[6] = BSK_LPS_SRB: Viability Assessment in the BioMAP Diversity Plus: LPS Assay (AID 2283079); conditions: primary human HUVEC with PBMC;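 note: total protein by sulforhodamine B absorbance as a cytotoxicity measure; measured one day after compound addition; fitted in both directions against DMSO so loss or gain of signal counts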
Method in brief: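 Co-culture of human umbilical vein endothelial cells and PBMC, read 24 h after dosing. Total protein by 0.1% SRB staining after 10% TCA fixation, absorbance at 560 nm; bidirectional fit against DMSO.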

[7] = read-out: Interleukin-1 alpha (IL1a), IL1A (gene 3552); experiment: BSK_LPS_IL1a: BioMAP Diversity Plus: LPS Assay for Interleukin-1 alpha (IL1a) Biomarker Activity (AID 2283080); conditions: primary human HUVEC with PBMC; actives raise or lower the signal
Method in brief: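 Human umbilical vein endothelial cells co-cultured with PBMC and stimulated with LPS; IL-1a measured by ELISA 24 h after dosing. Bidirectional fitting against DMSO; cytotoxicity checked by SRB staining in parallel cultures.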

[8] = read-out: Monocyte Chemoattractant Protein-1 (MCP1), CCL2 (gene 6347); experiment: BSK_LPS_MCP1: BioMAP Diversity Plus: LPS Assay for Monocyte Chemoattractant Protein-1 (MCP1) Biomarker Activity (AID 2283081); conditions: primary human HUVEC with PBMC; actives raise or lower the signal
Method in brief: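 Human umbilical vein endothelial cells co-cultured with PBMC, LPS-stimulated; secreted MCP-1 measured by ELISA 24 h after compound addition. Bidirectional curve fitting against DMSO baseline; SRB total-protein staining in parallel cultures for cytotoxicity.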

[9] = BSK_LPS_PGE2: BioMAP Diversity Plus: LPS Assay for Prostaglandin E2 (PGE2) Biomarker Activity (AID 2283082); conditions: primary human HUVEC with PBMC; actives raise or lower the signal
Method in brief: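 Compounds were added to the LPS co-culture of endothelium and PBMC, and PGE2 was measured by ELISA after 24 h. Responses in either direction were fitted with DMSO as baseline.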

[10] = read-out: Macrophage colony-stimulating factor (MCSF), CSF1 (gene 1435); experiment: BSK_LPS_MCSF: BioMAP Diversity Plus: LPS Assay for Macrophage colony-stimulating factor (MCSF) Biomarker Activity (AID 2283083); conditions: primary human HUVEC with PBMC; actives raise or lower the signal
Method in brief: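 HUVEC–PBMC co-culture, M-CSF measured by ELISA 24 h after chemical dosing. Fitted in both directions relative to DMSO as negative control; overt cytotoxicity assessed by SRB total-protein staining in parallel cultures.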

[11] = read-out: Tissue Factor, F3 (gene 2152); experiment: BSK_LPS_TissueFactor: BioMAP Diversity Plus: LPS Assay for Tissue Factor Biomarker Activity (AID 2283084); conditions: primary human HUVEC with PBMC; actives raise or lower the signal
Method in brief: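 Human umbilical vein endothelial cells co-cultured with PBMC were dosed with compound. Cell-surface CD142 was measured by ELISA 24 h later. Activity was fitted bidirectionally against DMSO, with SRB total-protein staining in parallel cultures for cytotoxicity.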

[12] = read-out: Tumor necrosis factor (Homo sapiens) (UniProt P01375); experiment: BSK_LPS_TNFa: BioMAP Diversity Plus: LPS Assay for Tumour Necrosis Factor alpha (TNFa) Biomarker Activity (AID 2283085); conditions: primary human HUVEC with PBMC; actives raise or lower the signal
Method in brief: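 Cells (umbilical vein endothelium plus peripheral blood mononuclear cells) were dosed with chemical, incubated 24 h, then TNFa was quantified by ELISA; values derive from bidirectional fitting with DMSO as baseline.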

[13] = read-out: Vascular cell adhesion molecule 1 (VCAM1), VCAM1 (gene 7412); experiment: BSK_LPS_VCAM1: BioMAP Diversity Plus: LPS Assay for Vascular cell adhesion molecule 1 (VCAM1) Biomarker Activity (AID 2283086); conditions: primary human HUVEC with PBMC; actives raise or lower the signal
Method in brief: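 Cells are dosed in an LPS-stimulated endothelial/mononuclear co-culture and, after 24 h, VCAM-1 is quantified by ELISA. Activity in either direction is fitted relative to the DMSO negative control.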

CD38, CD38 (gene 952) = experiment: BSK_SAg_CD38: BioMAP Diversity Plus: SAg Assay for CD38 Biomarker Activity (AID 2283087); conditions: primary human HUVEC with PBMC; actives raise or lower the signal
Method in brief: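 CD38 quantified by ELISA (fluorescence) in a superantigen-activated endothelial cell–PBMC co-culture at 24 h post-dose. Activity fitted in both directions relative to DMSO; parallel SRB and Alamar Blue cytotoxicity read-outs.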

CD40, CD40 (gene 958) [14] = experiment: BSK_SAg_CD40: BioMAP Diversity Plus: SAg Assay for CD40 Biomarker Activity (AID 2283088); conditions: primary human HUVEC with PBMC; actives raise or lower the signal
Method in brief: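 HUVEC plus PBMC co-culture, superantigen-activated, with CD40 read by ELISA 24 h after dosing. Curves fitted in both directions against DMSO. Overt cytotoxicity checked by parallel SRB total-protein staining.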

CD69, CD69 (gene 969) = experiment: BSK_SAg_CD69: BioMAP Diversity Plus: SAg Assay for CD69 Biomarker Activity (AID 2283089); conditions: primary human HUVEC with PBMC; actives raise or lower the signal
Method in brief: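 Primary human vascular co-culture (umbilical vein endothelium with peripheral blood mononuclear cells) exposed to test chemical for 24 h. CD69 levels quantified by fluorescence ELISA; DMSO served as negative control for bidirectional fitting.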

[15] = read-out: Monocyte Chemoattractant Protein-1 (MCP1), CCL2 (gene 6347); experiment: BSK_SAg_MCP1: BioMAP Diversity Plus: SAg Assay for Monocyte Chemoattractant Protein-1 (MCP1) Biomarker Activity (AID 2283090); conditions: primary human HUVEC with PBMC; actives raise or lower the signal
Method in brief: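 Values derive from bidirectional fitting of ELISA-measured MCP1 against DMSO controls. Readings were taken 24 h after dosing human vascular endothelial cells co-cultured with peripheral blood mononuclear cells under superantigen stimulation.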

[16] = read-out: E-selectin (Homo sapiens) (UniProt P16581); experiment: BSK_SAg_Eselectin: BioMAP Diversity Plus: SAg Assay for Eselectin Biomarker Activity (AID 2283091); conditions: primary human HUVEC with PBMC; actives raise or lower the signal
Method in brief: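 Human umbilical vein endothelial cells co-cultured with peripheral blood mononuclear cells, SAg system. E-selectin is measured by ELISA 24 h after dosing and fitted bidirectionally against DMSO. Cytotoxicity is checked by SRB staining of parallel cultures.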

[17] = read-out: Monokine induced gamma interferon (MIG), CXCL9 (gene 4283); experiment: BSK_SAg_MIG: BioMAP Diversity Plus: SAg Assay for Monokine induced gamma interferon (MIG) Biomarker Activity (AID 2283092); conditions: primary human HUVEC with PBMC; actives raise or lower the signal
Method in brief: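 Endothelial cells and PBMC were co-cultured, exposed to test chemicals, and sampled 24 h later. MIG was measured by ELISA, and responses were fitted in both directions relative to DMSO.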

[18] = read-out: C-C motif chemokine 2 (Homo sapiens) (UniProt P13500); experiment: BSK_KF3CT_MCP1: BioMAP Diversity Plus: KF3CT Assay for Monocyte Chemoattractant Protein 1 (MCP1/CCL2) Biomarker Activity (AID 2283073); conditions: primary human keratinocytes with fibroblasts; actives raise or lower the signal
Method in brief: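 Human keratinocyte–foreskin fibroblast co-culture; MCP-1 measured by ELISA 24 h after dosing. Bidirectional fit vs DMSO; cytotoxicity tracked by SRB total protein in parallel cultures.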

Measured: outcome

Sequence of E-selectin (Homo sapiens) (P16581 whole entry, looked up): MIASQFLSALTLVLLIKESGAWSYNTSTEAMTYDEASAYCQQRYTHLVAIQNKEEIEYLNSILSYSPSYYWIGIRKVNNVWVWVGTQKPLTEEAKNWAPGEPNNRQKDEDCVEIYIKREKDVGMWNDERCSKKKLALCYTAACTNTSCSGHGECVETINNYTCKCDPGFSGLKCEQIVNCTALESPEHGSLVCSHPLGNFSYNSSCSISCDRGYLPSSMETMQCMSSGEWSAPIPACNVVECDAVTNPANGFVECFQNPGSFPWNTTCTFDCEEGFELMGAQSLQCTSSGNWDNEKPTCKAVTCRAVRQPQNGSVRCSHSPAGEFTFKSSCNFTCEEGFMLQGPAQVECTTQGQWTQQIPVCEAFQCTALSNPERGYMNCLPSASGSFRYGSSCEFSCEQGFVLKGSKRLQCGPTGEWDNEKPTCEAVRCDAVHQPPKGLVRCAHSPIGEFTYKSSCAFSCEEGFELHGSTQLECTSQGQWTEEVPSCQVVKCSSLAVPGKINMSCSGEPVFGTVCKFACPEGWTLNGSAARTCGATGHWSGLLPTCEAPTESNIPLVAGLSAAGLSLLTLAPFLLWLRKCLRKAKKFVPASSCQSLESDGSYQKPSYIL
Sequence of Tumor necrosis factor (Homo sapiens) (P01375 whole entry, looked up): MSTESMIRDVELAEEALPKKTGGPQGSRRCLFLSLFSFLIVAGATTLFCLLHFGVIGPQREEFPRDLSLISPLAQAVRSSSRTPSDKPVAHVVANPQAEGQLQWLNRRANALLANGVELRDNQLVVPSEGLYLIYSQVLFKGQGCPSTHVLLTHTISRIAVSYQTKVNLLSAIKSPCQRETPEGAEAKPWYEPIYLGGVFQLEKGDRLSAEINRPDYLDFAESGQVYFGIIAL

CC(C)CCCCCCOC(=O)C1CCCCC1C(=O)OCCCCCCC(C)C (stereo unspecified)
not listed: [18]
inactive: all other assays above

COS(C)(=O)=O
not listed: [18]
inactive: all other assays above

CCCc1ccccc1
not listed: [18]
inactive: all other assays above

CCOc1ccc2[nH]cc(C(=O)NCc3ccccc3)c(=O)c2n1
not listed: CD38, CD38 (gene 952)
inactive: all other assays above
